The list is not random: actives were taken first. Their share in the collection is about 12%.
LASV entry inh = Lassa virus entry inhibition; Lassa virus pseudotype entry inhibition, cell reporter; Potency, µM (titrated, usually from 37.9 µM), most hits filed as inhibitors; hit rate 1.2% among 300,000; AID 540256; calls by dose curve; tested in HEK293 cells; note: nearly all actives have a fitted effect of over 50% in size
Cycloheximide cs = counter-screen for Shiga toxin inhibitors: cycloheximide protein synthesis inhibition. hit rate 12% among 300,000. cell reporter, cycloheximide protein synthesis inhibition counterscreen. max response, %; in the data active = max response mostly above about 13%, no sharp cut-off; inactive = mostly below about 14%; note: read at 38.3 µM for the half of the compounds with a filed dose
Shiga toxin inh = Shiga toxin inhibition. Vero cells, Shiga toxin protein synthesis inhibition reporter. inhibition, % at 38.7 µM. hit rate 9.2% among 290,000. AID 2315; in the data active = inhibition mostly above about 28%, no sharp cut-off; inactive = mostly below about 43%
MARV entry inh = Marburg virus entry inhibition; Marburg virus pseudotyped entry inhibition, cell reporter; Potency, µM (doses to about 37.8 µM), usual class: inhibitors; hit rate 1.8% among 300,000; calls by dose curve; tested in HEK293 cells
Numbers stand for hits; n = inactive; u = inconclusive; x = no result shown.

SMILES	LASV entry inh	Cycloheximide cs	Shiga toxin inh	MARV entry inh
Cc1ccc(NC(=O)c2cc(S(=O)(=O)N3CCOCC3)c(Br)s2)cc1	10µM	n	n	n
CC(=O)c1ccc(N2CCc3ccccc3C2)c([N+](=O)[O-])c1	x	30	76	x
O=C1OCCC/C1=C\c1ccc2c(c1)OCO2	x	n	n	x
CC(C)(/C=N/O)/[N+]([O-])=C/c1ccco1	n	n	n	n
O=C(Nc1ccc(Br)cc1)c1cccc(N2C(=O)C3C4CCC(C4)C3C2=O)c1 (configuration not stated)	u	n	n	u
COc1cc2ccccc2cc1C(=O)N(CCN(C)C)c1nc2ccc(C)cc2s1	u	n	n	4.5µM
COc1ccc(OCC(=O)NNC(=O)C(=O)Nc2ccc(C)cc2)cc1	n	24	n	n
Cc1ccc(Nc2cccccc2=O)cc1	n	16	n	n
CCN(CC)c1ccc(/C=N/NC(=O)c2ccc3nc[nH]c3c2)c(O)c1	u	n	n	u
O=S(=O)(Nc1ccccn1)c1cnc(Cl)c(Br)c1	n	n	n	u
O=C(Cc1ccc(Cl)cc1Cl)Nc1cccc(S(=O)(=O)Nc2ccccc2F)c1	7.3µM	n	n	u
COc1ccc(C(=O)/C=C/c2ccccc2OC)c(OC(=O)c2ccc([N+](=O)[O-])cc2)c1	n	x	x	u
C#CC(C)OC(=O)Nc1cnccc1C(F)(F)F (configuration not stated)	n	n	n	n
CC(C)(C)NC(=O)C(c1ccccc1)N(C(=O)CNC(=O)c1cccs1)c1cccnc1 (configuration not stated)	n	n	n	n
CN(C)c1cccc(C(=O)N/N=C/c2ccccc2F)c1	10µM	n	n	u
CCOc1ccc(CN(C(=O)c2ccccn2)c2ccc(OC)c(Cl)c2)cc1	u	n	64	n
CCOC(=O)/C(C#N)=C/c1ccc(-c2ccc(C)cc2)o1	n	x	x	x
COC(=O)c1c(NC(=O)Cc2ccc(OC)c(S(=O)(=O)N3CCOCC3)c2)sc(C)c1C	n	x	x	u
CN(C)c1cccc(C(=O)NCc2ccc3c(c2)OCO3)c1	n	33	57	n
Cc1ccc(NC(=O)c2ccco2)nc1	n	x	x	u
COC(=O)c1ccc(COC(=O)CCS(=O)(=O)c2ccc(C)cc2)cc1	n	n	n	n
COc1cc(-c2nnc(SCCOc3ccccc3)o2)cc(OC)c1OC	n	x	x	n
Cn1cc(CCC(=O)NCCCc2ccccc2)c2ccccc21	n	n	n	n
O=C1NC2(CCCCC2)C(=O)N1c1ccc(Cl)cc1	n	n	n	n
CC1(C)CC(=O)C(C=Nc2cc(C(=O)c3ccccc3)ccc2N)=C(O)C1	n	24	101	n
SMILES	LASV entry inh	Cycloheximide cs	Shiga toxin inh	MARV entry inh
Brc1cc2c(cc1COc1ccc(-c3nn[nH]n3)cc1)OCO2	n	30	n	n
CCCCCc1ccc(CC(=O)O)cc1	n	n	n	n
O=C(Nc1cccnc1Cl)c1noc2c1CCc1ccccc1-2	x	34.0	92.4	x
O=C(CCCCn1ccc(=O)[nH]c1=O)Nc1ccc(O)c(C(=O)O)c1	n	x	x	n
CC(=O)Nc1cc2nn(-c3ccccc3)nc2cc1C	x	59	83	x
Cc1ccccc1C(=O)Nc1nc(-c2ccc(Br)cc2)ns1	n	x	x	n
COc1ccc(-c2nnc(NC(=O)Cc3ccccc3)o2)cc1	x	n	n	x
COc1ccc2oc(C(=O)OCC(=O)N3CCCCC3C)c(C)c2c1 (configuration not stated)	n	x	x	n
COc1ccc(NC(=S)N(Cc2ccc(N(C)C)cc2)Cc2ccco2)cc1	u	14	n	n
COc1cccc(-c2cn3nc4c(nc3n2)CCCC4)c1	u	16	n	u
O=C(COC(=O)CCC(=O)c1cccs1)NCCc1ccccc1	n	x	x	n
CCOc1ccccc1N1CCN(C(=O)c2cn(CC3CCCCC3)nn2)CC1	n	37	142	n
Cc1oc2cc3c(C(=O)N4CCCCC4)c(C)oc3cc2c1C(=O)N1CCCCC1	u	53.4	n	n
CCOC(=O)c1[nH]c2ccc(F)cc2c1NC(=O)c1ccccc1C(=O)O	x	43.2	96.3	x
CCOc1ccccc1NC(=O)CSc1nc2ccccc2nc1N1CCOCC1	u	n	n	u
CC(=O)NC12CC3CC(C1)CC(C(=O)OCC(=O)c1ccc4c(c1)OCCO4)(C3)C2	n	45	80	n
CC(C)CCSc1nc(N)c(C#N)cc1C#N	n	33	n	u
